A short description of experiment [1]: yeast TOR pathway RPL19A-GFP modulators, primary screen, cell-based, S. cerevisiae, multiplex flow cytometry (AID 1862; in the data active means percent of DMSO control GFP below about 86%;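 further: lower values mimic rapamycin by blocking the RPL19A rise seen in DMSO cells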). The conditions noted are these: S. cerevisiae RPL19A-GFP strain, flow cytometry fluorescence, 3 h; at 10 µM; stronger effect = lower value.
A short description of experiment [2]: modulators of MEP2-GFP levels in yeast, primary screen, S. cerevisiae, multiplex flow cytometry (AID 1867;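 active means GFP response, as percent of the DMSO control, above the screen-wide mean plus 3 SD, about 139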;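 further: median GFP channel fluorescence of barcode-gated MEP2-GFP cells measured by flow cytometry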). The following applies: S. cerevisiae MEP2-GFP strain, 3 h, at 10 µM, stronger effect = higher value. Background: A flow cytometer gives signals particle by particle.
A short description of experiment [3]: modulators of CIT2-GFP expression in yeast, primary screen, S. cerevisiae, GFP fusion, multiplex flow cytometry (AID 1870;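 active means percent response above a set limit, the screen-wide mean plus 3 SD, cut at about 130% in these data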;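 further: barcoded CIT2-GFP strain pooled with four other GFP strains with rapamycin as positive control; median GFP fluorescence per well over plate mean of DMSO wells so 100% = DMSO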). The following applies: 3 h, at 10 µM, stronger effect = higher value.
Experiment [4] is described as follows: modulators of LAP4-GFP expression in yeast, primary screen, S. cerevisiae, multiplex flow cytometry (AID 1873;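 active means GFP signal, as percent of the solvent control, above the screen mean plus 3 SD, about 149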). The following applies: 3 h, at 10 µM, stronger effect = higher value.
Experiment [5] in a line: modulators of AGP1-GFP expression in yeast TOR pathway, primary screen, cell-based, multiplex flow cytometry, S. cerevisiae (AID 1887;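 active means GFP signal above the screen-wide mean plus 3 SD, that is over about 124.5% of the solvent control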;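 further: AGP1-GFP fusion strain of S. cerevisiae within a five-strain barcoded multiplex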). The following applies: 3 h, at 10 µM, stronger effect = higher value.
Experiment [6] can be described thus: inhibitors of CD8+ T cell-vesicle binding, pilot screen, LFA-1/ICAM-1 modulator project, MLPCN validation set, flow cytometry (AID 2523;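 active means response below a set limit, under 55% cells CD8-positive and vesicle-bound, and CD8 cells' 90th-percentile brightness under 279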;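 on vesicle binding response: mean PE anti-B7-1 fluorescence of CD8+ cells relative to row control; 100% = QL9-loaded vesicles with DMSO vehicle in the same plate row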). The following applies: 2C mouse CD8+ T cells, at 7 µM, stronger effect = lower value; double positive events: measured here: CD8+/vesicle+ event percentage.
Experiment [7] has as its target Integrin beta-1 (Homo sapiens) + Integrin alpha-4 (Homo sapiens) (UniProt P13612+P05556). The experiment in a line: inhibition of HUTS-21 binding to VLA-4, pilot screen, VLA-4 allosteric modulator project, U937 cells, HUTS-21 mAb, flow cytometry, validation set (AID 2674;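 active means inhibition above 50%, about 3 SD of the validation set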;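 further: antibody binding induced by the VLA-4 ligand LDV present at three times its Kd; 0% = LDV ligand with antibody and no compound and 100% = antibody without LDV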). The following applies: HUTS-21 LIBS mAb binding, at 6.7 µM, stronger effect = higher value.
Experiment [8] is described as follows: superoxide lowering in aged yeast cells, pilot screen, validation compound set (AID 2706;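 active means superoxide response below 65% of plate, a cut near 3 SD across the whole screen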;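 further: yeast exposed to compound for one week at 30 degrees C before staining; 100% = mean of all compound wells on the same plate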). The conditions noted are these: S. cerevisiae aging, superoxide DHE fluorescence; at 10 µM; stronger effect = lower value.
The target of experiment [9] is Beta-adrenergic receptor kinase 1 (Homo sapiens) (UniProt P25098). The experiment in a line: GRK2 binders displacing RNA aptamer, biochemical, validation, human GRK2, bead flow cytometry (AID 488806;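 active means aptamer binding inhibition above 30%, about 3 SD of noise from non-fluorescent compounds; inactive means inhibition at or below 30%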). The conditions noted are these: bead-bound GRK2, FAM-aptamer displacement, at 10 µM, stronger effect = higher value.
The target in experiment [10] is Beta-2 adrenergic receptor (Homo sapiens) (UniProt P07550). The experiment in a line: beta2AR agonists driving receptor internalization, pilot screen, cell-based, FAP fluorogen, flow cytometry, validation set (AID 504459;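 active means percent response above 42, roughly 3 SD of non-fluorescent test compounds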;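 further: agonist-driven loss of surface beta2AR via internalization measured by FAP dye flow cytometry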). The following applies: Am2.2-beta2AR cells, FAP surface receptor flow cytometry; at 10 µM; stronger effect = higher value.
Experiment [11] addresses AP-2 complex subunit beta (Homo sapiens) (UniProt P63010). The experiment in a line: inhibitors of arrestin peptide binding to AP2, pilot screen, biochemical, validation set, GST-AP2 beads, flow cytometry (AID 504541;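 active means inhibition above 54%, about 3 SD of non-fluorescent compounds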;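 further: AP2 carries R879A mutation and is captured from E. coli lysate; bead-bound FITC arrestin peptide fluorescence measuring arrestin peptide binding to AP2; 0% = DMSO wells and 100% = excess unlabeled arrestin peptide control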). The conditions noted are these: FITC arrestin peptide, at 10 µM, stronger effect = higher value.
Experiment [12] in a line: yeast V-ATPase proton transport modulators, S. cerevisiae, pHLuorin, HTS validation (AID 504600; in the data active means response above about 15%;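 further: plate controls were DMSO for no effect and reference compound for full effect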). The conditions noted are these: S. cerevisiae pHLuorin cytosolic pH, at 10 µM, stronger effect = higher value.
Experiment [13] concerns anti-desmoglein-3 scFv antibody binding to human DSG3. In words: inhibitors of anti-DSG3 scFv binding to DSG3, pilot screen, biochemical, validation compound set, bead-based, flow cytometry (AID 588368;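 active means binding below the plate cutoff, the plate median minus 3 SD, with a reading above zero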;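 further: signal is the median channel fluorescence of bead-bound GFP antibody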). The conditions noted are these: Protein G beads, DSG3-Fc, scFv-GFP binding, at 10 µM, stronger effect = lower value.
Experiment [14] deals with Botulinum neurotoxin type F light chain protease (Clostridium botulinum). The experiment in a line: Botulinum neurotoxin type F light chain protease inhibition, multiplex microsphere flow cytometry, validation set (AID 588459). The conditions noted are these: multiplex microsphere protease substrate cleavage assay, at 10 µM, stronger effect = higher value.
The target in experiment [15] is Botulinum neurotoxin type A (Clostridium botulinum) (UniProt P0DPI0). In words: BoNT/A light chain protease inhibitors, biochemical, multiplex microsphere flow cytometry, validation set (AID 588460). The following applies: at 10 µM, stronger effect = higher value.
Experiment [16] addresses Lethal factor (Bacillus anthracis) (UniProt P15917). In words: Lethal factor protease inhibitors, Bacillus anthracis, multiplex microsphere cleavage assay, validation set (AID 588461). The conditions noted are these: flow cytometry, at 10 µM, stronger effect = higher value.
Experiment [17] is described as follows: inhibitors of fungal efflux pumps CDR1, CDR2, MDR1, pilot screen, validation compound set, multiplex, phenotypic (AID 588506;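 active means efflux inhibition above 0.42, the validation set average plus 4 SD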;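 further: Nile Red retained in cells so higher fluorescence means more efflux inhibition; 0 = negative control wells and 1 = enniatin B 25 µM full block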). The conditions noted are these: S. cerevisiae pump-expressing triplex, Nile Red efflux flow cytometry; at 10 µM; stronger effect = higher value.
The target in experiment [18] is ATP-binding cassette sub-family B member 6 (Homo sapiens) (UniProt Q9NP58). The experiment in a line: ABCB6 transporter inhibitors, pilot screen, K562-ABCB6 cells, flow cytometry, validation set (AID 588550;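 active means inhibition above the screen-wide mean plus 3 SD, about 51%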;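 further: 0% = DMSO wells and 100% = benzethonium chloride 70 µM positive control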). The following applies: K562-ABCB6 porphyrin accumulation, 1 h, at 10 µM, stronger effect = higher value.
Experiment [19] in a line: promoters of myeloid differentiation in arrested cells, primary screen, cell-based, GFP/MAC1 double positive, flow cytometry, validation set (AID 588685;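 active means differentiation response of at least 50%, scaled between solvent and reference control, from cells with both markers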;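 further: compound exposure lasts four days before antibody staining and flow analysis; 0% = DMSO wells and 100% = 5 µM fulvestrant positive control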). The conditions noted are these: ER-HoxA9 marrow cells, stronger effect = higher value.

“And” between values parts separate entries of the source, which are not always exact repeats. Equal entries are not always repeated. Inconclusive results are not listed. More than one record can exist for a structure, and the calls need not agree. The source made the active and inactive calls. Unless noted, how the calls were made is not given here.

Lethal factor (Bacillus anthracis), sequence (P15917 whole entry, looked up): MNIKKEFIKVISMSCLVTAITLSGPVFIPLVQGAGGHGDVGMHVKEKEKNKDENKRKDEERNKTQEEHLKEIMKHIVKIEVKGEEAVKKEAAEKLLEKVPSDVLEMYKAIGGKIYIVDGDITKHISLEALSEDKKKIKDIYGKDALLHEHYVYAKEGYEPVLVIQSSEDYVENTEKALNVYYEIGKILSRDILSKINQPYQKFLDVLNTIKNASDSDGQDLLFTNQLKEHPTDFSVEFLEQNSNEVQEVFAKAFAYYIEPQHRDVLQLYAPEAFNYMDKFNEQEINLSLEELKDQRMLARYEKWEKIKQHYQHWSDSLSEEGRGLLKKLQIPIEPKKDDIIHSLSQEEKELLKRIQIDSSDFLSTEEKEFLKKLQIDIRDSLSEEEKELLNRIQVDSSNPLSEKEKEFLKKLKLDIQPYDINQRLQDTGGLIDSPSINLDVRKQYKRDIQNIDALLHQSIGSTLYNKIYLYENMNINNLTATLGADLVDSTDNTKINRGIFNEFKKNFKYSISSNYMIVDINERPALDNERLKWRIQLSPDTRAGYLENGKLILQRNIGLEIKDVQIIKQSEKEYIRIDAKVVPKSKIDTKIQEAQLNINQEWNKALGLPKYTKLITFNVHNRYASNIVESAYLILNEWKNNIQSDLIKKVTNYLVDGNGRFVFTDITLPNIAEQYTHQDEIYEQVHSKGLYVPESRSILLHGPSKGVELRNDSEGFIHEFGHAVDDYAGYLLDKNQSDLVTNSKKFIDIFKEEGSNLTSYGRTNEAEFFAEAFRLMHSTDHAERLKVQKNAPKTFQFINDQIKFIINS
Beta-2 adrenergic receptor (Homo sapiens), sequence (P07550 whole entry, looked up): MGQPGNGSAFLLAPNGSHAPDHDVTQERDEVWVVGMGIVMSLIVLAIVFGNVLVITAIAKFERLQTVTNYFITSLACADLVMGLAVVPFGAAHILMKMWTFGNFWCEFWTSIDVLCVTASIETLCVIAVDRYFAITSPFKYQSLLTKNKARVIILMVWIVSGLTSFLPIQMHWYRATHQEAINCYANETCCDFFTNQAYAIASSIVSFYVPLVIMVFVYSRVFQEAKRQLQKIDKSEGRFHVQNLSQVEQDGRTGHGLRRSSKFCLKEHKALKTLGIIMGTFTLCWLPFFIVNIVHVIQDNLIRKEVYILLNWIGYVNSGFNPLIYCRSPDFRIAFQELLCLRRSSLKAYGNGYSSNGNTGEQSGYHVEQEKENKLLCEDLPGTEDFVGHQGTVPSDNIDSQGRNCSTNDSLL
Integrin beta-1 (Homo sapiens) + Integrin alpha-4 (Homo sapiens), sequence (P05556 whole entry, looked up): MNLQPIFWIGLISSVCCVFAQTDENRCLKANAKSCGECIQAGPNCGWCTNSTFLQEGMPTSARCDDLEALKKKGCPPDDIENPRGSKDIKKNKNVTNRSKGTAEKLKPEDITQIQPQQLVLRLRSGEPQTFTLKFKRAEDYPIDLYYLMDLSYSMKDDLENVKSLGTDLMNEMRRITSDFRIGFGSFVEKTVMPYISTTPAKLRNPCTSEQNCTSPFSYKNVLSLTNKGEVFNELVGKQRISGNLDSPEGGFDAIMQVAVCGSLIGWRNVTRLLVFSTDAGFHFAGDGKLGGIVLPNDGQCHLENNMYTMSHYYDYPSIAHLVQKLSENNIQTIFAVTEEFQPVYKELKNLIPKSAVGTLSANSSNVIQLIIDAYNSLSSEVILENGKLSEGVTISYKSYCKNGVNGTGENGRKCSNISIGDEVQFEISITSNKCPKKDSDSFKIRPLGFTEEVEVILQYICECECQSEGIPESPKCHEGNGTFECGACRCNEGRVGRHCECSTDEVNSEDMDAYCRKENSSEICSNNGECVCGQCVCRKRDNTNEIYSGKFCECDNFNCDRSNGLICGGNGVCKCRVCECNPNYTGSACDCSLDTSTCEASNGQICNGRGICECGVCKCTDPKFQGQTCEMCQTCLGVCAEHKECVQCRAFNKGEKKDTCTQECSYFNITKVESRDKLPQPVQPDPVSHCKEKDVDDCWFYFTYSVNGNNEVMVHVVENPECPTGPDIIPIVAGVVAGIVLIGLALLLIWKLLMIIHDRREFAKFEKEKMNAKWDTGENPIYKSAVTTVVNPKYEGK
Integrin beta-1 (Homo sapiens) + Integrin alpha-4 (Homo sapiens), sequence (P13612 whole entry, looked up): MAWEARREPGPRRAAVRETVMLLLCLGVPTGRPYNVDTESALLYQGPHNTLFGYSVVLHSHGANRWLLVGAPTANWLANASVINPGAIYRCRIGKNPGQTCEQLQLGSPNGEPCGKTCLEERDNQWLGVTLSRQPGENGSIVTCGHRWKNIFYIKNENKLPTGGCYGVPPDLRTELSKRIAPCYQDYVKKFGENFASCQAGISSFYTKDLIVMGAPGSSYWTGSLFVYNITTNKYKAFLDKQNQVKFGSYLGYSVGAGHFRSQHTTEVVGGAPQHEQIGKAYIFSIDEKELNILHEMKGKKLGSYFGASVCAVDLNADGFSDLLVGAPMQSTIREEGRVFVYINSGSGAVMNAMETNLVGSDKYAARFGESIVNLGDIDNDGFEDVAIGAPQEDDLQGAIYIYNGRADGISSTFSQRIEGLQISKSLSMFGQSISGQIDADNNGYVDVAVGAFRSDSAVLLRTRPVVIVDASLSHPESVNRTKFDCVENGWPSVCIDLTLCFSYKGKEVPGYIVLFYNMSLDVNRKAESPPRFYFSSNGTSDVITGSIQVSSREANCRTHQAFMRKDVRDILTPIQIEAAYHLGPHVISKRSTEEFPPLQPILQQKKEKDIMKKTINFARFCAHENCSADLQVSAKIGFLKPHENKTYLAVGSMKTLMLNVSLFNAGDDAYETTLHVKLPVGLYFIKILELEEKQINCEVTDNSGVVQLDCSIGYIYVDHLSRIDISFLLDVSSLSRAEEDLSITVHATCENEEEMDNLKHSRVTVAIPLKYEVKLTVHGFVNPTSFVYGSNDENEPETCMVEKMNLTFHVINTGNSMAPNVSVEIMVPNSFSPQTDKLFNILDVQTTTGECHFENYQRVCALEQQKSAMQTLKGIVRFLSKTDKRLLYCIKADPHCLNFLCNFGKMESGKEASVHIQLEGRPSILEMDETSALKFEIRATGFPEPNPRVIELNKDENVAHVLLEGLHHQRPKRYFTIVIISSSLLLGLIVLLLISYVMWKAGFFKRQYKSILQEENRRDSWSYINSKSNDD
Beta-adrenergic receptor kinase 1 (Homo sapiens), sequence (P25098 whole entry, looked up): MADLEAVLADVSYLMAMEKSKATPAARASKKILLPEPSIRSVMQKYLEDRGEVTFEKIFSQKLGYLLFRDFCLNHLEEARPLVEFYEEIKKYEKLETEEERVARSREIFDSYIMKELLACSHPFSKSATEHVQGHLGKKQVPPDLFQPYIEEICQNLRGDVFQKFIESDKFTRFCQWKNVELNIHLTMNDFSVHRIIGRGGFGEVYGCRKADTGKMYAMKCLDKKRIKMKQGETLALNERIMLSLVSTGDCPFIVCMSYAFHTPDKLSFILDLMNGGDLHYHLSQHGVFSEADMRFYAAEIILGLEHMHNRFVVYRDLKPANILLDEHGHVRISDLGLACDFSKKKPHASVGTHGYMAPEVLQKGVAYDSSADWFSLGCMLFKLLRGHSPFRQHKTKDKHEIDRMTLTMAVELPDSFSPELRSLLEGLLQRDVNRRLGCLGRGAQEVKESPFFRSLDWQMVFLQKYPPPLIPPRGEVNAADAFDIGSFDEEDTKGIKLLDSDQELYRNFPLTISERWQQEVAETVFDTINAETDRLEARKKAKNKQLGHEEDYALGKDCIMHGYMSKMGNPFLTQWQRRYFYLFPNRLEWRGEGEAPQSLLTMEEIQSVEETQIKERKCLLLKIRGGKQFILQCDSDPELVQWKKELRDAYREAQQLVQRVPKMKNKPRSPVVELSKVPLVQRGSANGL
AP-2 complex subunit beta (Homo sapiens), sequence (P63010 whole entry, looked up, one chain of several): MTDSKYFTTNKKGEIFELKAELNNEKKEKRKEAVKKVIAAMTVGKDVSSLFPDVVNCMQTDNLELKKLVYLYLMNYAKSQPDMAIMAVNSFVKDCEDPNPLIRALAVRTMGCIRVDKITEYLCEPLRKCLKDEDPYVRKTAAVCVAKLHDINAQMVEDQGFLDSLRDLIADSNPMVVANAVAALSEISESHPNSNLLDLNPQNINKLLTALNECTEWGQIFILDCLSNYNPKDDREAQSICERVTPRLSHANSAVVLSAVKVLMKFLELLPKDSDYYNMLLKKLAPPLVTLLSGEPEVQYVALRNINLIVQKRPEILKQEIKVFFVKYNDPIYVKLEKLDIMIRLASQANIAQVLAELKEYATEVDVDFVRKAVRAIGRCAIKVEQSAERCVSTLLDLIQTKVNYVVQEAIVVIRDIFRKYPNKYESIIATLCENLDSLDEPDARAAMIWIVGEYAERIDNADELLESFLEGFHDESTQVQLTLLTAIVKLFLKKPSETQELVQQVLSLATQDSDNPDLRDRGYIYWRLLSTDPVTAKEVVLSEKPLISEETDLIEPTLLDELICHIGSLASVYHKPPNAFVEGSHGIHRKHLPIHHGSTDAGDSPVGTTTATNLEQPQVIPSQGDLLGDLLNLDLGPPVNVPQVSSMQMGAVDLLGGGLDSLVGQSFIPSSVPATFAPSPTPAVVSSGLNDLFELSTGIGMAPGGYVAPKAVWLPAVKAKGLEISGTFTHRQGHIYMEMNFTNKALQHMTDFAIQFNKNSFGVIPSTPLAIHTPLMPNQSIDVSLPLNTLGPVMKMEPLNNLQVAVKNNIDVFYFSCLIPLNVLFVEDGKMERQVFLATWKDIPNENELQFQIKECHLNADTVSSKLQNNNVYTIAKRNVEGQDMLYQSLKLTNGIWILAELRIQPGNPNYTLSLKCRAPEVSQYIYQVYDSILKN

As a reminder, the inhibition is the relative decrease from the control value, in per cent. With `Cc1cc(OCc2cc(C(=O)O)oc2C)c2c3c(c(=O)oc2c1)CCCC3`, the percent of DMSO control GFP in [1] is 104% (inactive). Moreover, the GFP response vs DMSO in [2] was 97.2% (inactive); in [4], 96.6% (inactive). The percent response of DMSO control in experiment [3] is 114% (inactive). Besides, the GFP response, % of DMSO in [5] is 101% (inactive). The double positive events in [6] was 66.4%. The vesicle binding response in experiment [6] is 282% (inactive). Moreover, the inhibition in experiment [7] is 7.85% (inactive); in experiment [11], -4.24% (inactive); in experiment [14], -2% (inactive); in [15], -0.5% (inactive); in experiment [16], -8.8% (inactive); in experiment [18], 6% (inactive). In experiment [8], the superoxide response (% of plate) was 90.3% (inactive). Also, the aptamer binding inhibition in experiment [9] was 4% (inactive). For the same compound, the response in [10] is -5.78% (inactive); in [12] it was -0.71% (inactive). For the same compound, in experiment [13], the binding (% of control) is 97.1% (inactive). The efflux inhibition (fraction of control) in [17] is -0.01 (inactive). Also, the differentiation response in [19] is 6.11% (inactive).
Consider `c1ccc2c3c([nH]c2c1)CNCC3`, for which the percent of DMSO control GFP in experiment [1] is 100% (inactive). Moreover, the GFP response vs DMSO in [2] was 104% (inactive); in [4] it was 111% (inactive). Moreover, in experiment [3], the percent response of DMSO control is 106% (inactive). In addition, the GFP response, % of DMSO in experiment [5] is 105% (inactive). The compound also showed a double positive events in experiment [6] of 55.3%. Further, the vesicle binding response in experiment [6] is 82.8% (inactive). The inhibition was -19.9% (inactive) in experiment [7]; -0.49% (inactive) in experiment [11]; -9.7% (inactive) in experiment [14]; 0.1% (inactive) in experiment [15]; -60.3% (inactive) in experiment [16]; -82% (inactive) in experiment [18]. Further, the superoxide response (% of plate) in [8] is 113% (inactive). Besides, the aptamer binding inhibition in [9] was -5% (inactive). Moreover, the response in experiment [10] was -12.8% (inactive); in experiment [12] it was 0.12% (inactive). Further, in [13], the binding (% of control) was 181% (inactive). In addition, in [17], the efflux inhibition (fraction of control) is 0.395 (inactive). Besides, the differentiation response in experiment [19] is -0.18% (inactive).
Turning to `C[N+]1(C)CCc2cc3c(cc2[C@H]1[C@@H]1OC(=O)c2c1ccc1c2OCO1)OCO3`, the percent of DMSO control GFP in experiment [1] was 105% (inactive) and 102% (inactive). Also, the GFP response vs DMSO in experiment [2] is 102% (inactive) and 108% (inactive); in experiment [4] it was 98% (inactive) and 90.1% (inactive). Further, in experiment [3], the percent response of DMSO control was 104% (inactive) and 93.1% (inactive). The GFP response, % of DMSO in experiment [5] is 100% (inactive) and 93.4% (inactive). In addition, the double positive events in experiment [6] was 60.5% and 65.5%. The vesicle binding response in [6] is 128% (inactive) and 1190% (inactive). Moreover, the inhibition is 5.61% (inactive) and 11% (inactive) in [7]; 55.1% (active) and -7.04% (inactive) in experiment [11]; -0.6% (inactive) and -2.3% (inactive) in experiment [14]; -1% (inactive) and -0.6% (inactive) in experiment [15]; 1% (inactive) and -2.4% (inactive) in experiment [16]; 24% (inactive) and -3% (inactive) in [18]. For the same compound, the superoxide response (% of plate) in [8] is 93.4% (inactive) and 102% (inactive). The aptamer binding inhibition in experiment [9] was -1% (inactive) and 5% (inactive). In addition, the response in experiment [10] was -0.95% (inactive) and -3.71% (inactive); in experiment [12], -7.78% (inactive) and 0.91% (inactive). Besides, the binding (% of control) in experiment [13] is 101% (inactive) and 97.9% (inactive). Besides, the efflux inhibition (fraction of control) in [17] is 0.115 (inactive) and -0.1 (inactive). In addition, the differentiation response in [19] was -10.4% (inactive) and 1.22% (inactive).
Regarding `CC(C)[N+](C)(CCC(C(N)=O)(c1ccccc1)c1ccccc1)C(C)C`, the percent of DMSO control GFP in experiment [1] was 105% (inactive). Besides, the GFP response vs DMSO in [2] was 107% (inactive); in [4], 99.1% (inactive). In experiment [3], the percent response of DMSO control was 107% (inactive). Also, in [5], the GFP response, % of DMSO is 106% (inactive). Besides, in [6], the double positive events worked out at 61.6%. For the same compound, in experiment [6], the vesicle binding response is 144% (inactive). The inhibition in experiment [7] is 5.61% (inactive); in experiment [11], -5.08% (inactive); in experiment [14], -5% (inactive); in experiment [15], -2.6% (inactive); in [16], -9.4% (inactive); in experiment [18] it was 21% (inactive). Also, the superoxide response (% of plate) in [8] is 110% (inactive). The aptamer binding inhibition in [9] was 2% (inactive). For the same compound, the response was 9.5% (inactive) in experiment [10] and 0.78% (inactive) in experiment [12]. Moreover, the binding (% of control) in [13] is 101% (inactive). For the same compound, in [17], the efflux inhibition (fraction of control) is -0.61 (inactive). Also, in experiment [19], the differentiation response is -8.96% (inactive).
With `OC1CCCCC1N1CCC(c2ccccc2)CC1` (stereo not given), in [1], the percent of DMSO control GFP is 92.8% (inactive). Further, the GFP response vs DMSO is 133% (inactive) in experiment [2] and 70.4% (inactive) in experiment [4]. The percent response of DMSO control in experiment [3] is 91.3% (inactive). For the same compound, the GFP response, % of DMSO in experiment [5] was 89.4% (inactive). The same compound displayed a double positive events in experiment [6] of 62.4%. Further, in experiment [6], the vesicle binding response was 171% (inactive). For the same compound, the inhibition in [7] is 5.49% (inactive); in experiment [11] it was -5.17% (inactive); in experiment [14] it was 8.9% (inactive); in [15] it was -1% (inactive); in [16] it was 6.3% (inactive); in [18], 15% (inactive). The superoxide response (% of plate) in experiment [8] is 110% (inactive). In addition, the aptamer binding inhibition in experiment [9] is 3% (inactive). The results for the response in experiment [10] and in experiment [12] were -8.3% (inactive) and 2.23% (inactive), respectively. For the same compound, the binding (% of control) in experiment [13] is 127% (inactive). In addition, the efflux inhibition (fraction of control) in [17] was 0.52 (active). In addition, the differentiation response in experiment [19] was -1.64% (inactive).
As for `CC[C@]12C=CCN3CCC4(c5cc(Br)c(OC)cc5N(C)C4[C@@](O)(C(=O)OC)[C@@H]1OC(C)=O)C32` (stereo not given in full), the percent of DMSO control GFP in experiment [1] is 88.9% (inactive). Moreover, the GFP response vs DMSO in [2] was 130% (inactive); in [4] it was 84.2% (inactive). The percent response of DMSO control in experiment [3] was 96.6% (inactive). Also, the GFP response, % of DMSO in [5] is 90.5% (inactive). In experiment [6], this compound returned a double positive events of 48.2%. Also, the vesicle binding response in experiment [6] was 18.6% (active). Further, the inhibition in experiment [7] was 29.7% (inactive); in [11], -7.24% (inactive); in [14], 2.5% (inactive); in experiment [15], 1.6% (inactive); in [16], -5.6% (inactive); in experiment [18], 10% (inactive). Besides, the superoxide response (% of plate) in experiment [8] was 95.7% (inactive). Besides, the aptamer binding inhibition in experiment [9] is 5% (inactive). Further, the figures for the response in [10] and in experiment [12] were -10.3% (inactive) and 5.2% (inactive), respectively. The binding (% of control) in experiment [13] was 109% (inactive). Moreover, the efflux inhibition (fraction of control) in [17] is 0.23 (inactive). Further, the differentiation response in [19] was 0% (inactive).

(Values after PubChem BioAssay.)
